Drawing on PubChem BioAssay (EPA / NIEHS), this text covers outcome and AC50 for 36 compounds.

Each structure is given as a SMILES string. Values joined by “and” are separate entries in the source; they are usually repeats but may differ in a detail not shown here. Equal entries are not always repeated. Active and inactive are the calls of the source. The calls were made as follows: active = hit-call score of the fitted dose curve at least 0.9, where 1 is the maximum; inactive = score below 0.9.

Read-out in the assay: Basic fibroblast growth factor (bFGF), FGF2 (gene 2247)
The assay is described as follows: BSK_MyoF_bFGF: BioMAP Diversity Plus: MyoF Assay for Basic fibroblast growth factor (bFGF) Biomarker Activity (AID 2284246). The note with it: primary human lung fibroblasts. On the procedure:
BSK_MyoF is a cell-based, multiplexed-readout assay that uses lung fibroblasts, a human […] primary cell, with measurements taken at 24 hours after chemical dosing in a microplate: 96-well plate.BSK_MyoF_bFGF is an assay component measured in the BSK_MyoF assay. It measures bFGF antibody related to regulation of gene expression using ELISA technology.Data from the assay component BSK_MyoF_bFGF was analyzed at the endpoint, BSK_MyoF_bFGF, in the positive analysis fitting direction relative to DMSO as the negative control and baseline of activity. Using a type of binding reporter, gain or loss-of-signal activity can be used to understand protein changes. To generalize the intended target to other relatable targets, this assay endpoint is annotated to the 'growth factor' intended target family, where the subfamily is 'basic fibroblast growth factor '.
The levels of cell surface (or secreted, indicated by the prefix "s") biomarker endpoints were measured by ELISA. Overt cytotoxicity to cells in confluent adherent cultures (all systems other than the BT system) was assessed by measuring total protein levels using sulforhodamine B (SRB) staining in parallel cultures at the time of biomarker measurements, indicated as SRB endpoints. For proliferation assays for adherent cell types, individual cell types are cultured at sub-confluence and relative cell numbers quantified by SRB staining at time points optimized for each system (48 h: 3C and CASM3C systems; 72 h: BT and HDF3CGF systems; 96 h: SAg system). SRB was performed by staining cells with 0.1% SRB after fixation with 10% TCA and reading wells at 560 nm.Viability and proliferation of PBMC (T cells) was quantified by Alamar Blue reduction for the SAg and BT systems. For PBMC viability (referred to as PBMC Cytotoxicity within the assay endpoint names), cells were plated (75,000/well in a 96-well plate) and then chemical samples added for 1 h before addition of activators, SEB and TSST-1 (20 ng/mL final concentration each). Cells were incubated for 90 h. Then, Alamar Blue (20 uL/well) (Invitrogen, Cat DAL1100) was added for 6 h, and the plates were read with a fluorescence microplate reader at 546/580 nm (excitation/emission). For PBMC proliferation, cells were plated and activated as above but incubated for only 16 h prior to addition of Alamar Blue. Plates were read after 6 h.
On to `COP(=S)(OC)Oc1ccc(Sc2ccc(OP(=S)(OC)OC)cc2)cc1`, for which the outcome was inactive.
Still for that read-out and setting: for `CC(=O)C(Cl)C(=O)N(C)C` (stereo unspecified) the value was “inactive”; for `COC[C@H](C)N(C(=O)CCl)c1c(C)csc1C`, “inactive”; for `COC(=O)c1sccc1S(=O)(=O)NC(=O)Nc1nc(C)nc(OC)n1`, “inactive”.
On the same count and under the same terms, for `O=C(O)C(F)(F)C(F)(F)C(F)(F)C(F)(F)C(F)(F)C(F)(F)F` the value was “inactive”; for `CCOP(=S)(OCC)SCCS(=O)(=O)CC`, “inactive”.
Take `O=C(O)C(F)(F)C(F)(F)C(F)(F)C(F)(F)C(F)(F)C(F)(F)C(F)(F)C(F)(F)C(F)(F)C(F)(F)F`: the AC50 was 5.14 µM (active) and 6.09 µM (active).
As for `CC(C)c1ccc(CO)cc1`, the result was inactive.
On the same count and under the same terms, to `CC(C)CCCCCCOC(=O)c1ccccc1C(=O)OCCCCCCC(C)C` belongs “inactive”; to `CCCCC(CC)CO[N+](=O)[O-]` (stereo unspecified), “inactive”; to `ClC1=C(Cl)[C@]2(Cl)[C@H]3[C@H]([C@H]4C=C[C@H]3C4)[C@@]1(Cl)C2(Cl)Cl`, “inactive”.
For the compound `C(=NC1CCCCC1)=NC1CCCCC1`, the AC50 was 11.9 µM (active).
For `CCSC(C)CC1CC(=O)C(C(CC)=NOC/C=C/Cl)=C(O)C1` (stereo unspecified), the outcome was inactive.
For the compound `Nc1ncc([N+](=O)[O-])s1`, the outcome was inactive.
Same read-out and setting: for `Nc1cccc2ccccc12` the value was “inactive”; for `COP(=S)(OC)Oc1c(Cl)cc(C)cc1Cl`, “inactive”.
With `O=[N+]([O-])c1ccc2c3c(cccc13)CC2`, the outcome was inactive.
In the case of `O=C(O)CCC(F)(C(F)(F)F)C(F)(F)F`, the result was inactive.
In the case of `NC(=S)Nc1ccccc1`, the outcome was inactive.
The same measure, in the same setting: to `O=S(=O)(c1ccc(Cl)cc1)c1ccc(Cl)cc1` belongs “inactive”; to `ClC(Cl)=C(Cl)C(Cl)=C(Cl)Cl`, “inactive”; to `Nc1ccc(-c2ccc(N)c(Cl)c2)cc1Cl`, “inactive”.
Take `COP(=S)(OC)Oc1ccc(S(=O)(=O)N(C)C)cc1`: the outcome was inactive.
Regarding `OCc1ccco1`, the result was inactive.
Same read-out and setting: to `Oc1c(I)cc(I)cc1I` belongs “inactive”; to `O=C(OC1CCCCC1)c1ccccc1C(=O)OC1CCCCC1`, “inactive”; to `CCOP(=S)(OCC)Oc1ccc(S(C)=O)cc1` (stereo unspecified), “inactive”.
On the same count and under the same terms, for `COc1cc(OC)nc(NC(=O)NS(=O)(=O)c2ncccc2C(=O)N(C)C)n1` the value was “inactive”; for `CC1(C)Cc2cccc(O)c2O1`, “inactive”.
As to `COP(=S)(OC)Oc1cc(Cl)c(Cl)cc1Cl`, the result was inactive.
Still for that read-out and setting: for `Oc1ccc(-c2ccccc2)cc1` the value was “inactive”; for `BrCCBr`, “inactive”.
For `CCOC(=O)/C=C(C)/C=C/C[C@@H](C)CCCC(C)C`, the AC50 is 32.5 µM (active).
With `O=Cc1cccc(Oc2ccccc2)c1`, the outcome was inactive.
For `CCCCCCCCC(=O)NCc1ccc(O)c(OC)c1`, the result was inactive.
The same measure, in the same setting: for `CCNc1nc(NC(C)(C)C)nc(SC)n1` the value was “inactive”.

Broadly, the AC50 is the concentration at which the activity in the assay is half-maximal.
